Screen size: about 2,300 compounds; about 350 (15%) were called active. How the calls were made is not given here. These entries were drawn from the full list. Measured potencies and affinities stand elsewhere.
Test: HepG2 cell cytotoxicity, dose response, cytotoxicity control for non-replicating M. tuberculosis project (AID 489018);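 further: HepG2 human liver cells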
Conditions: series mostly up to 20 µM
In the case of `O=C(OCc1c(Cl)cccc1Cl)c1ccccn1`, the outcome is reported as “inactive”. For `COC(=O)COc1cccc(NC(=O)COc2ccccc2)c1`, the outcome was “inactive”. In the case of `O=C(N/N=C/C(Br)=C/c1ccccc1)c1cnccn1`, the outcome is reported as “inactive”. In the case of `O=C(N/N=C/C(Br)=C/c1ccccc1)c1ccncc1`, the outcome is reported as “inactive”. With `COc1ccc(NC(=O)CCCN2C(=O)/C(=C\c3ccco3)SC2=S)cc1` the outcome was “inactive”. For `O=c1[nH]c(=O)n(Cc2ccccc2Cl)c(O)c1/C=C1/C=CC=N1`, the outcome was “inactive”. With `c1ccc(Nc2nc(Nc3ccccc3)nc(N3CCNCC3)n2)cc1` the outcome was “inactive”. For `COc1ccc(CCOC(=O)c2ccc(N)c([N+](=O)[O-])c2)cc1`, the outcome was “inactive”. In the case of `Cc1ccccc1NC(=O)c1nc[nH]c1C(=O)NCc1ccccc1`, the outcome is reported as “inactive”. In the case of `O=C(COC(=O)CCc1c[nH]c2ccccc12)Nc1cc([N+](=O)[O-])ccc1Cl`, the outcome is reported as “inactive”. In the case of `C[C@H](NC(=O)c1[nH]cnc1C(=O)Nc1ccccc1)C(=O)OC(C)(C)C`, the outcome is reported as “inactive”. With `O=c1c2c(nc3c(-c4ccccc4)c[nH]n13)CCCC2` the outcome was “inactive”. In the case of `Cc1ccc(-c2noc(CCCC(=O)Nc3cccnc3)n2)cc1`, the outcome is reported as “inactive”. With `CCCCNC(=O)COC(=O)c1cc(F)c(F)cc1Cl` the outcome was “inactive”. With `O=C(/C=C/Nc1ccccc1O)c1ccco1` the outcome was “inactive”. For `O=C(CCNc1ccc(F)cc1)c1ccco1`, the outcome was “inactive”. In the case of `COc1ccc(C(=O)COC(=O)c2ccccc2O)c(OC)c1`, the outcome is reported as “inactive”. In the case of `CCCS(=O)(=O)c1nnnn1-c1cccc(OC)c1`, the outcome is reported as “inactive”. For `CCOC(=O)Cn1cc(C#N)c2cccc(CC)c21`, the outcome was “inactive”. In the case of `CCn1c(NC(=O)c2ccccc2)nc2ccccc21`, the outcome is reported as “inactive”. With `CCOC(=O)COc1ccc2c(c1)c(C(C)=O)c(C)n2Cc1ccccc1` the outcome was “inactive”. With `CCOC(=O)C(C)Oc1ccc(OCc2ccccc2)cc1` (centres undefined) the outcome was “inactive”. With `CC(C)(C)NC(=O)c1ccc(NC(=O)c2ccccc2-c2ccccc2C(=O)O)cc1` the outcome was “inactive”. For `CSc1ccc(N=Nc2c(C)[nH]n(C)c2=O)cc1`, the outcome was “inactive”. In the case of `Nc1nc2ccccc2n1CCOc1ccccc1Cl`, the outcome is reported as “inactive”. With `C/C(=N\NC(=O)c1ccccc1)c1nc2ccccc2n1C` the outcome was “inactive”. In the case of `C/C(=N\NC(=O)c1ccc([N+](=O)[O-])c(C)c1)c1ccccc1Cl`, the outcome is reported as “inactive”. With `Cc1ccc(N2NC(=O)/C(=C/C=C/c3ccco3)C2=O)cc1C` the outcome was “inactive”. In the case of `c1ccc(CSc2ccc(-c3ccccn3)nn2)cc1`, the outcome is reported as “inactive”. For `COC(=O)/C(=C1/Oc2cc(C)oc(=O)c2S1)C(F)(F)F`, the outcome was “inactive”. For `O=C(Nc1ccccc1N1CCN(C(=O)c2ccc(Cl)cc2)CC1)c1ccc([N+](=O)[O-])o1`, the outcome was “inactive”. For `Cc1ccc(-n2nnnc2CNC(=O)c2ccc([N+](=O)[O-])o2)cc1C`, the outcome was “inactive”. In the case of `O=C(Nc1ccc(S(=O)(=O)N2CCOCC2)cc1)c1ccc([N+](=O)[O-])o1`, the outcome is reported as “inactive”. In the case of `O=C(Nc1cccc(Cl)c1N1CCCC1)c1ccc([N+](=O)[O-])o1`, the outcome is reported as “inactive”. For `O=C(Nc1nc2c(Cl)cccc2s1)c1ccc([N+](=O)[O-])o1`, the outcome was “inactive”. With `Cc1ccc(C)c(-c2nnc(NC(=O)c3ccc([N+](=O)[O-])o3)o2)c1` the outcome was “inactive”. In the case of `O=C(Nc1cccc(S(=O)(=O)N2CCCCC2)c1)c1ccc([N+](=O)[O-])o1`, the outcome is reported as “inactive”. With `O=C(Nc1ccc(Cc2ccncc2)cc1)c1ccc([N+](=O)[O-])o1` the outcome was “inactive”. For `CCNC(=O)COC(=O)c1ccc(-c2nc3ccccc3s2)s1`, the outcome was “inactive”. For `O=C(CCN1CCN(C/C=C/c2ccccc2)CC1)Nc1ccc(Cl)cc1`, the outcome was “inactive”. For `O=C(COc1ccc(F)cc1)N/N=C/c1cccc2cccnc12`, the outcome was “inactive”. In the case of `CCCn1nnnc1NC(=O)c1ccc2ccccc2c1`, the outcome is reported as “inactive”. In the case of `COCCn1c(C)cc(C(=O)COC(=O)c2ccc([N+](=O)[O-])o2)c1C`, the outcome is reported as “inactive”. With `CC(=O)Oc1c(-c2ccc(Br)o2)oc2ccccc2c1=O` the outcome was “inactive”. With `C=CCn1c(O)c(C2=c3ccccc3=NC2=O)c2ccccc21` the outcome was “inactive”. For `O=C1c2cc([N+](=O)[O-])cc3cc([N+](=O)[O-])cc(c23)C(=O)N1c1ccccn1`, the outcome was “inactive”. With `CCCCNC(=O)COC(=O)c1cc(Br)ccc1Cl` the outcome was “inactive”. In the case of `Cc1ccc(CNC(=O)c2ccc([N+](=O)[O-])o2)cc1`, the outcome is reported as “inactive”. With `O=C(Nc1cccnc1)c1ccc(-c2ccc(Cl)cc2)o1` the outcome was “inactive”. With `O=C(Nc1nc(-c2ccccn2)cs1)c1ccc([N+](=O)[O-])o1` the outcome was “inactive”. In the case of `O=C(Nc1ncccn1)c1ccc([N+](=O)[O-])o1`, the outcome is reported as “inactive”. With `O=C(Nc1ccccn1)c1ccc([N+](=O)[O-])o1` the outcome was “inactive”. In the case of `O=C(Nc1nccs1)c1ccc(-c2ccc(Cl)cc2)o1`, the outcome is reported as “inactive”. In the case of `CCOC(=O)c1cc(-c2csc(COc3ccc(Cl)cc3)n2)on1`, the outcome is reported as “inactive”. For `Cc1cccc(NC(=O)COC(=O)CCc2c[nH]c3ccccc23)c1C`, the outcome was “inactive”. For `CC(OC(=O)c1ccc2c(=O)n3c(nc2c1)CCCCC3)C(=O)Nc1ccc(Cl)cn1` (centres undefined), the outcome was “inactive”. In the case of `C=CCn1c(NC(=O)c2ccccc2)nc2ccccc21`, the outcome is reported as “inactive”. For `C/C(=N/NC(=O)c1ccncc1)C1=C(O)CC(C)(C)CC1=O`, the outcome was “inactive”. In the case of `C=Cc1cccc(NC(=O)COc2ccccc2)c1`, the outcome is reported as “inactive”. In the case of `Cc1ccc(NCCC(=O)c2cccs2)cc1Cl`, the outcome is reported as “inactive”. For `CCOC(=O)COc1ccc2c(c1)c(C(=O)OCC)c(C)n2CC`, the outcome was “inactive”. In the case of `Cc1cc(C)c2nc(/N=C(\N)NC(=O)Nc3ccccc3)nc(C)c2c1`, the outcome is reported as “inactive”. In the case of `NC(N)=Nc1nc(-c2ccccc2)c2ccccc2n1`, the outcome is reported as “inactive”. With `CCC(CC)c1nnc(NC(=O)c2ccc3ccccc3n2)s1` the outcome was “inactive”. With `Cc1ccc(NC(=O)CO/N=C/c2ccccc2C)c(C)c1` the outcome was “inactive”. For `CC(=O)CCC1CC(c2ccc(Cl)cc2)=NO1` (centres undefined), the outcome was “inactive”. With `CCCCCCNC(=O)c1ccc(Br)o1` the outcome was “inactive”. With `COc1cccc2cc(C(=O)NCc3ccc(F)cc3)c(=N)oc12` the outcome was “inactive”. With `O=[N+]([O-])c1cncc([N+](=O)[O-])c1Nc1ccccc1Cl` the outcome was “inactive”. In the case of `Cc1cc(Br)ccc1OCC(=O)NNC(=O)c1cnccn1`, the outcome is reported as “inactive”. In the case of `Cc1ccc(C(=O)C=CNNC(=O)c2ccccc2)cc1`, the outcome is reported as “inactive”. For `Cc1nc(C(=O)Nc2ccccc2)sc1C(=O)Nc1ccccc1`, the outcome was “inactive”. In the case of `CNC(=O)c1[nH]cnc1C(=O)Nc1ccc(Cl)cc1`, the outcome is reported as “inactive”. With `O=C(CN1CCOCC1)N/N=C/c1ccc(-c2ccc(Br)cc2)o1` the outcome was “inactive”. With `CCOCC(=O)Nc1ccc(C)c(Cl)c1` the outcome was “inactive”. For `O=C(Nc1ccccc1)c1ccc(Br)o1`, the outcome was “inactive”. For `CCC(C)(C)NC(=O)c1ccc(Br)o1`, the outcome was “inactive”. For `O=C(O)CCCCCN1C(=O)/C(=C\c2ccncc2)SC1=S`, the outcome was “inactive”. In the case of `CCn1c(-c2ccco2)nc2ccccc21`, the outcome is reported as “inactive”. With `COc1cccc(COC(=O)c2sc3nc4n(c(=O)c3c2C)CCC4)c1OC` the outcome was “inactive”. For `Cc1cccc(NC(=O)c2ccc([N+](=O)[O-])s2)n1`, the outcome was “inactive”. For `COc1ccc(NC(=O)c2cnc(SC)nc2)cc1`, the outcome was “inactive”. With `Cc1ccccc1-n1sc2cc(F)ccc2c1=O` the outcome was “inactive”. In the case of `CN(CCCCOc1ccc(F)cc1)Cc1ccccc1`, the outcome is reported as “inactive”. With `O=C(Nc1ccn(Cc2ccccc2)n1)c1ccc(F)cc1` the outcome was “inactive”. For `O=C(CCN1C(=O)S/C(=C\c2ccc(F)cc2)C1=O)Nc1ccc(C(=O)O)c(O)c1`, the outcome was “inactive”. With `FC(F)(Cl)c1nnc2ccc(Cl)nn12` the outcome was “inactive”. In the case of `Cn1c(SCc2c(F)cccc2Cl)nc2c(c1=O)SCC2`, the outcome is reported as “inactive”. With `O=C(Oc1ccccc1)c1cc2ccccc2o1` the outcome was “inactive”. With `COC(=O)c1ccc2c(c1O)C(=O)c1ccccc1C2=O` the outcome was “inactive”. For `COc1ccc(-c2[nH]ncc2CN2CCCCCCC2)c(OC)c1`, the outcome was “inactive”. In the case of `Cc1noc2ncnc(Sc3ccccc3Cl)c12`, the outcome is reported as “inactive”. With `Cc1ccc(/C=N/NC(=O)c2ccncc2)s1` the outcome was “inactive”. In the case of `O=C(N/N=C/c1ccc(Br)s1)c1ccncc1`, the outcome is reported as “inactive”. In the case of `O=C(Nc1nccs1)c1ccc2ccccc2c1`, the outcome is reported as “inactive”. In the case of `CC(C)(C)c1ccc(-c2nc(C#N)c(NCCCn3ccnc3)o2)cc1`, the outcome is reported as “inactive”. For `O=[N+]([O-])c1ccc(Nc2ccccc2O)c2nonc12`, the outcome was “inactive”. For `O=[N+]([O-])c1ccc(Nc2ccccc2)c2nonc12`, the outcome was “inactive”. For `C#CCSc1nnc(-c2ccc(C)cc2)o1`, the outcome was “inactive”. In the case of `c1ccc(CNCCC(Cc2ccccc2)c2ccco2)cc1` (centres undefined), the outcome is reported as “inactive”. For `O=C(Nc1ccc(Cl)cc1Cl)c1cccc(N2C(=O)C=CC2=O)c1`, the outcome was “inactive”. With `c1ccc2[nH]c(NC3=NCCC3)nc2c1` the outcome was “inactive”. For `Cc1cccc(OCCCCc2c(C)n[nH]c2C)c1`, the outcome was “inactive”. With `O=C(NC(=S)N1CCN(Cc2ccc3c(c2)OCO3)CC1)c1ccc(Cl)cc1` the outcome was “inactive”. For `COc1ccc(C(=O)Nc2ccccc2C(=O)N/N=C/c2ccco2)cc1`, the outcome was “inactive”. In the case of `O=C(COc1ccc(Cl)cc1)NNC(=O)c1ccccn1`, the outcome is reported as “inactive”. For `C/C(=N\Nc1cccc2cccnc12)c1ccccn1`, the outcome was “inactive”. With `C/C(=N\Nc1ccc(Cl)cc1)c1ccccn1` the outcome was “inactive”. For `O=C(N/N=C/c1ccccn1)c1ccccc1`, the outcome was “inactive”. In the case of `C/C(=N\NC(=O)CCCNc1ccc(C)cc1)c1ccccn1`, the outcome is reported as “inactive”. With `COc1cc(/C=N/NC(=O)c2ccccn2)ccc1OC(=O)c1cccs1` the outcome was “inactive”. In the case of `COc1ccccc1/C=C/C=N/NC(=O)c1ccncc1`, the outcome is reported as “inactive”. With `COc1ccc(N2C(=O)C(F)(F)C2c2cccc(F)c2)cc1` (centres undefined) the outcome was “inactive”. For `Cc1ccc(-c2nnc(NC(=O)c3ccco3)o2)c(C)c1`, the outcome was “inactive”. In the case of `Cc1ccc(S(=O)(=O)/N=C(\CCl)N2CCOCC2)cc1`, the outcome is reported as “inactive”. In the case of `O=C(N/N=C/c1cccc2cccnc12)[C@H]1C[C@@H]1c1ccccc1`, the outcome is reported as “inactive”. In the case of `O=C(CCc1c[nH]c2ccccc12)Nc1ncccc1O`, the outcome is reported as “inactive”. In the case of `CC(C)c1ccc(/C=N/NC(=O)c2ccccn2)cc1`, the outcome is reported as “inactive”. With `O=C(Nc1ccc(Br)cc1)c1cc([N+](=O)[O-])cc([N+](=O)[O-])c1` the outcome was “inactive”. In the case of `Nc1ccccc1C#CC(=O)c1ccccc1`, the outcome is reported as “inactive”. For `CCOC(=O)c1ccsc1NC(=O)CCS(=O)(=O)c1ccccc1`, the outcome was “inactive”. With `COC(=O)COc1ccc(-c2ccccc2)cc1C=O` the outcome was “inactive”. With `COc1ccc(-c2cc(C(F)(F)F)nc(S(C)(=O)=O)n2)cc1` the outcome was “inactive”. In the case of `COc1ccc(OCCOC(=O)CCS(=O)(=O)c2ccc(C)cc2)cc1`, the outcome is reported as “inactive”.

Source: PubChem BioAssay AID489018 (Southern Research Specialized Biocontainment Screening …, 2010)
